PfGluPho inh: PfG6PD (Plasmodium falciparum) enzyme inhibition; PfGluPho enzyme, NADPH resazurin-diaphorase fluorescence; inhibition, % at 20 µM; 350,000 compounds, 0.78% hits;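 active means inhibition reaching at least a set limit at 20 µM in the primary screen, cut at about 59% in these data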;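 further: 0% = DMSO wells with substrate and 100% = DMSO wells lacking glucose-6-phosphate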
APOBEC3G inh: APOBEC3G (human) deaminase inhibition; 330,000 compounds, 0.28% hits; inhibition, % at 20 µM; recombinant A3G, ssDNA deamination FAM/TAMRA fluorescence;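 active means inhibition of at least 40% at 20 µM, with no more than 30% in the related APOBEC3A deaminase screen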;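 further: plate controls were DMSO wells with A3G for no effect and wells lacking A3G enzyme for full effect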
Target sequence (Q9HC16 whole entry, looked up): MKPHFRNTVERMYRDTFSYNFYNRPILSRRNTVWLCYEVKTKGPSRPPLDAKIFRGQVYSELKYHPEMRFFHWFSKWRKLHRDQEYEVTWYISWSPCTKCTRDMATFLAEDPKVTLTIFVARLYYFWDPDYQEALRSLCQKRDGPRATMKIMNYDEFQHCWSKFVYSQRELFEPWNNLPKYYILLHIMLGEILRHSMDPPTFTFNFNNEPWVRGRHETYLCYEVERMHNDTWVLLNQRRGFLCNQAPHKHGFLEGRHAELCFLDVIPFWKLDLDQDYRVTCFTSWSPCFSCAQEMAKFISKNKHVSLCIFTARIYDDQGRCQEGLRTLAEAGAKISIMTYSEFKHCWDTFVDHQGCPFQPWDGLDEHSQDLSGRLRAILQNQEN
NadD inh: blocks S. aureus nicotinate mononucleotide adenylyltransferase; purified NadD enzyme, colorimetric absorbance read-out; inhibition, % at 20 µM; 360,000 compounds, 0.78% hits; AID 602399; in the data active means inhibition above about 26%
H9c2 TAG inh: inhibitors of triacylglycerol accumulation; H9c2 cells, Nile Red lipid (TAG) fluorescence; cells loaded with 200 µM oleic acid; inhibition, % at 12.5 µM; 230,000 compounds, 0.66% hits; AID 651582;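 active means pattern-corrected inhibition of lipid staining of at least 50% with the nuclear-stain viability signal not falling by more than 50%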;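 further: 0% = DMSO wells and 100% = triacsin C control wells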
A3A deaminase: blocks human APOBEC3A ssDNA deamination; P31941; inhibition, % at 20 µM; recombinant A3A, FAM/TAMRA ssDNA deamination fluorescence; AID 493011; 330,000 compounds, 0.41% hits;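 active means at least 40% inhibition at 20 µM here, with at most 30% in a related deaminase screen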;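 further: plate controls were A3A with DMSO for no effect and wells lacking A3A enzyme for full effect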
Target sequence (P31941 whole entry, looked up): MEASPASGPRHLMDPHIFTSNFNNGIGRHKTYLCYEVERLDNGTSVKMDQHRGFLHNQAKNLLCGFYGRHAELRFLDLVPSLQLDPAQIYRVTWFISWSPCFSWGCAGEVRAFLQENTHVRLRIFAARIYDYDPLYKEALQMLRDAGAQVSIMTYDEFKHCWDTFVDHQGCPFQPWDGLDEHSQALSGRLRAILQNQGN
Cardio protect: protects H9c2 cardiomyocytes from peroxide injury; H2O2 injury protection, ATPLite, 2 h; 360,000 compounds, 0.63% hits; protection from H2O2 cell death, % at 20 µM;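 active means compounds giving at least 50% protection of heart cells from peroxide-induced death in the single-dose screen, raw or plate-pattern-corrected value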;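 further: 0% = DMSO wells with peroxide and 100% = DMSO wells without peroxide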
* marks the source's active call; other numbers are inactive results. The list is not random: actives were taken first. Their share in the collection is about 2.9%.

For S=C(c1ccc(-c2ccc(Cl)c(Cl)c2)o1)N1CCOCC1 the results were PfGluPho inh 32, APOBEC3G inh 2, NadD inh 9, A3A deaminase -2 and Cardio protect -7.
Screening COc1ccccc1/C=C1\SC(=S)N(CCC(=O)NNC(=O)c2ccccc2O)C1=O returned PfGluPho inh -26, APOBEC3G inh -2, NadD inh 32*, A3A deaminase 0 and Cardio protect 60*.
Screening O=C(COc1cccc2c1CCNC2=O)Nc1ccc(F)cc1 returned PfGluPho inh 18, APOBEC3G inh 1, NadD inh -2, H9c2 TAG inh 15, A3A deaminase 0 and Cardio protect 51*.
Screening CN(C)c1ccc(N=Cc2ccco2)cc1 returned PfGluPho inh 60*, APOBEC3G inh -3, NadD inh 6, A3A deaminase -4 and Cardio protect -14.
For COn1c(-c2ccc(Cl)cc2)nc2ncccc21 the results were PfGluPho inh 15, APOBEC3G inh -8, NadD inh -3, A3A deaminase 10 and Cardio protect -4.
Screening Cn1c(=O)[nH]c(=O)c2c1nc(Br)n2CC(O)COc1ccc(Cl)cc1 (stereo not drawn) returned PfGluPho inh -16, APOBEC3G inh -5, NadD inh 4, H9c2 TAG inh 3, A3A deaminase 2 and Cardio protect 92*.
`O=C(/C=C1\NC2(CCCC2)Cc2ccccc21)C(=O)N/N=C/c1ccccc1O` gave PfGluPho inh -34, APOBEC3G inh -13, NadD inh 20, A3A deaminase 1 and Cardio protect 80*.
COc1ccc(N(CC(=O)Nc2cccc(C(C)=O)c2)S(=O)(=O)c2ccc(NC(C)=O)cc2)cc1 was read as PfGluPho inh -5, APOBEC3G inh -7, NadD inh 2, A3A deaminase -6 and Cardio protect 73*.
`C[C@@H](C(=O)Nc1nc(-c2ccccn2)cs1)N1C(=O)C2CCCCC2C1=O` (stereo partly drawn) gave PfGluPho inh 51, APOBEC3G inh 16, NadD inh 10, H9c2 TAG inh -33, A3A deaminase 9 and Cardio protect 95*.
COc1cc(/C=C2\C(=O)N(c3ccccc3)N=C2C)ccc1Oc1ccc([N+](=O)[O-])cc1[N+](=O)[O-] was read as PfGluPho inh 34, NadD inh 36*, H9c2 TAG inh -9 and Cardio protect -8.
For COc1cc(/C=C(\C#N)c2nc3ccc(C)cc3[nH]2)cc([N+](=O)[O-])c1O the results were PfGluPho inh 14, NadD inh 19, H9c2 TAG inh -11 and Cardio protect 3.
`CCN(CC)C(=O)C1=C(C)N(Cc2ccc(C(C)(C)C)cc2)C(=O)C(CC(=O)NCCN2CCOCC2)C1` (stereo not drawn) gave PfGluPho inh -7, NadD inh -2, H9c2 TAG inh 5 and Cardio protect 4.
Screening O=C(O)CCCNc1cc(N2CCN(C(=O)c3ccco3)CC2)c2noc3c2c1C(=O)c1ccccc1-3 returned PfGluPho inh 35, APOBEC3G inh 79, NadD inh 13, A3A deaminase 53 and Cardio protect -6.
CCOC(=O)Cn1c(=NC(=O)c2nc3ccccc3s2)sc2cc(S(N)(=O)=O)ccc21 was read as PfGluPho inh -14, APOBEC3G inh -9, NadD inh 19, A3A deaminase -7 and Cardio protect 21.
`c1cc2[nH]snc2c2nc(C3CC3)nc12` gave PfGluPho inh 23, APOBEC3G inh 5, NadD inh -2, A3A deaminase 3 and Cardio protect 86*.
`COc1cccc(C(=O)N2CCN(C(=O)C3CC3)CC2)c1` gave PfGluPho inh -9, APOBEC3G inh -7, NadD inh -7, A3A deaminase 0 and Cardio protect 6.
CCOC(=O)C1=C(CSc2nc3ccccc3s2)NC(=O)NC1c1cccc([N+](=O)[O-])c1 (stereo not drawn) was read as PfGluPho inh -9, APOBEC3G inh -6, NadD inh 2, A3A deaminase -2 and Cardio protect -8.
For CCOC(=O)C1=C(O)/C(=C/c2ccccn2)SC1=Nc1ccc(Cl)cc1 the results were PfGluPho inh 11, APOBEC3G inh -7, NadD inh -6, A3A deaminase -4 and Cardio protect 47.
`COc1ccc(NC(=O)C2(S(=O)(=O)c3ccc(C)cc3)CC2)cc1` gave PfGluPho inh 2, APOBEC3G inh -7, NadD inh -6, A3A deaminase -6 and Cardio protect 5.
For Cc1ccc(CNC(=O)CCc2nc3ccccc3c(=O)[nH]2)cc1 the results were PfGluPho inh -1, APOBEC3G inh 4, NadD inh 0, H9c2 TAG inh -21, A3A deaminase 5 and Cardio protect 51*.
For COc1ccc(OCC(O)Cn2c(Nc3cccc(C)c3)nc3c2c(=O)n(C)c(=O)n3C)cc1 (stereo not drawn) the results were PfGluPho inh -9, APOBEC3G inh -7, NadD inh -7, A3A deaminase 0 and Cardio protect 64*.
`COc1ccc(NC(=O)COc2cccc3c2CCN(Cc2cccnc2)C3=O)cc1` gave PfGluPho inh 1, APOBEC3G inh -3, NadD inh 2, H9c2 TAG inh 14, A3A deaminase -4 and Cardio protect -4.
For Cc1cc(C)n2c(SCC(=O)N(CCC#N)c3ccc4c(c3)OCCO4)nnc2n1 the results were PfGluPho inh 0, NadD inh 3, H9c2 TAG inh 123 and Cardio protect -6.
Screening Cc1[nH]c2ccccc2c1/C=N/Nc1nc(Nc2ccccc2)nc(N2CCOCC2)n1 returned PfGluPho inh 15, APOBEC3G inh -7, NadD inh 19, H9c2 TAG inh 150, A3A deaminase -3 and Cardio protect 60*.
Screening COc1ccc(N(C)S(=O)(=O)c2cccc(C(=O)Nc3nnc(C4CC4)s3)c2)cc1 returned PfGluPho inh -18, APOBEC3G inh -8, NadD inh 0, H9c2 TAG inh -6, A3A deaminase 1 and Cardio protect 10.
`O=C(O)c1ccccc1N/N=C/c1c(Sc2nnnn2-c2ccccc2)nc2ccccn2c1=O` gave PfGluPho inh -14, APOBEC3G inh -8, NadD inh 3, H9c2 TAG inh -13, A3A deaminase 1 and Cardio protect -5.
`O=C(COC(=O)c1cc(-c2cccnc2)nc2ccccc12)Nc1ccc(F)cc1F` gave PfGluPho inh -3, APOBEC3G inh 0, NadD inh 4, A3A deaminase 3 and Cardio protect 71*.
COc1ccc2nc(NC(=O)c3ccc([N+](=O)[O-])o3)sc2c1 was read as PfGluPho inh -14, APOBEC3G inh -3, NadD inh 0, A3A deaminase 4 and Cardio protect -17.
`N=c1c(C(=O)NCc2ccc(F)cc2)cc2c(=O)n3ccccc3nc2n1Cc1ccco1` gave PfGluPho inh 24, APOBEC3G inh 9, NadD inh 31*, H9c2 TAG inh -4, A3A deaminase 5 and Cardio protect -31.

Compound activity (PubChem BioAssay)
